# Assay results taken from PMC5700166.
# Substitutions are numbered along the chain they refer to.
# Legend:
# Test in all cases: protein-binding microarray (PBM); PBM: ~300 nM protein, 6 mM HEPES pH 7.8, 80 mM KCl, 0.5 mM EDTA, 0.5 mM EGTA, 6% glycerol, 35 ng/ul poly-dIdC, 1% milk, 1 h, room temperature; Ap Aiptasia and Nv Nematostella (sea anemones) / Co Capsaspora / Aq Amphimedon (sponge) / Dm Drosophila / Hu human; RHD is the Rel homology domain; high values mean tight binding
# Details in all cases: dsDNA, one strand shown
# [1] = molecular target: T1, GST-Ap-NF-kB RHD (Exaiptasia pallida (Aiptasia), UniProt A0A913YAJ5 2-422)
# T1 sequence: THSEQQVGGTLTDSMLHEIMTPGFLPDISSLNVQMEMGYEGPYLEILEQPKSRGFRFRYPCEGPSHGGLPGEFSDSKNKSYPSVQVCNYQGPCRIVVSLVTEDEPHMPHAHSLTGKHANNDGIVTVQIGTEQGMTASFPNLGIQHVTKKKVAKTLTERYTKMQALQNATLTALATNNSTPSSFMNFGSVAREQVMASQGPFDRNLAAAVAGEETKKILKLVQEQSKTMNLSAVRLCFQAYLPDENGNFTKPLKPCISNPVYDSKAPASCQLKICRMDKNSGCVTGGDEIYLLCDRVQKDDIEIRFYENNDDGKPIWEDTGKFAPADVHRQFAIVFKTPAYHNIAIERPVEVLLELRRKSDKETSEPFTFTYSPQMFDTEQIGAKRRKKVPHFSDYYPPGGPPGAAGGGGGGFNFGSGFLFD
# [2] = molecular target: T2, GST-Nv-NF-kB (Cys allele) (Nematostella vectensis, UniProt E5G601 2-411)
# T2 sequence: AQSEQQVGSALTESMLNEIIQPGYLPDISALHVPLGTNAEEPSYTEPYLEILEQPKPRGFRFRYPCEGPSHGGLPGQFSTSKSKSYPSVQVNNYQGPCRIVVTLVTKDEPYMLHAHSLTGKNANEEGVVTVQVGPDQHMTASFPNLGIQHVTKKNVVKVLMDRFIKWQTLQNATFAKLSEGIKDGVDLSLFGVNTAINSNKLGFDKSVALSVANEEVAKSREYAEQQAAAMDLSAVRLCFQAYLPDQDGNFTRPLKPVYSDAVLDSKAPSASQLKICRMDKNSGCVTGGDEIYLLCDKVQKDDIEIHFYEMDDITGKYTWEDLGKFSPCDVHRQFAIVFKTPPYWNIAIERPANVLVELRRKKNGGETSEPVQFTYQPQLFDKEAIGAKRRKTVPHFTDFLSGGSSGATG
# [3] = molecular target: T3, GST-Co-NF-kB (Capsaspora owczarzaki, UniProt F1ARL5 200-546)
# T3 sequence: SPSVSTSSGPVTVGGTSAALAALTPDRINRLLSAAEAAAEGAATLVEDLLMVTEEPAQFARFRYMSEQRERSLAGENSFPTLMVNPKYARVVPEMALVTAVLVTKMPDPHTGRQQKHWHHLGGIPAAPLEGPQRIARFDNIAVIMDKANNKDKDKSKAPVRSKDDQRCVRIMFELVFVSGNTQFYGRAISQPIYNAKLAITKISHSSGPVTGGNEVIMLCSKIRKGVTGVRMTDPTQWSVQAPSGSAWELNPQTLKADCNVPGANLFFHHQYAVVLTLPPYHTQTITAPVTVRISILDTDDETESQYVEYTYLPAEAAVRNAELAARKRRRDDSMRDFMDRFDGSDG
# [4] = molecular target: T4, GST-Dm-Relish (Drosophila melanogaster, UniProt Q94527 99-473)
# T4 sequence: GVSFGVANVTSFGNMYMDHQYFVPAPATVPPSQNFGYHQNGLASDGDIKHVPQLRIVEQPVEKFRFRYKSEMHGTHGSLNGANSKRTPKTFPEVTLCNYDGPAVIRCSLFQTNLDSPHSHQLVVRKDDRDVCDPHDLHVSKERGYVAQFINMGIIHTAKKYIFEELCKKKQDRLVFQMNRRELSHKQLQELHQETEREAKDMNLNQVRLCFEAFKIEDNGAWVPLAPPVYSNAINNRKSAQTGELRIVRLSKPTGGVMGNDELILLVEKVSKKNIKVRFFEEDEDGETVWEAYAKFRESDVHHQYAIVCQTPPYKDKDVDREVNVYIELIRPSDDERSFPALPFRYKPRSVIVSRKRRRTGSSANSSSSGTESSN
# [5] = molecular target: T5, GST-Aq-NF-kB (Amphimedon queenslandica, UniProt A9Y5G7 2-389)
# T5 sequence: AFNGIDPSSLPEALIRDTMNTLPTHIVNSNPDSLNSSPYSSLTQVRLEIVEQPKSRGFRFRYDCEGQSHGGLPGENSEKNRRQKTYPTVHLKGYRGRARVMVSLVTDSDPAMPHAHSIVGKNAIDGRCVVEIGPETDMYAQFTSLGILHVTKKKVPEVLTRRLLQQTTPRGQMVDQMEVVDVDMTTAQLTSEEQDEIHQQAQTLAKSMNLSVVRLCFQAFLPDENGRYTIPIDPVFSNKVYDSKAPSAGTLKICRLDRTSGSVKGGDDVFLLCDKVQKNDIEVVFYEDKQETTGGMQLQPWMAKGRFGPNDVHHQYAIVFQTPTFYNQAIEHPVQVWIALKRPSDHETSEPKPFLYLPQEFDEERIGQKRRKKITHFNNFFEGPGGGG
# [6] = molecular target: GST-Hu-p50 (Homo sapiens, UniProt P19838 7-356)
# Sequence of GST-Hu-p50 (P19838 7-356): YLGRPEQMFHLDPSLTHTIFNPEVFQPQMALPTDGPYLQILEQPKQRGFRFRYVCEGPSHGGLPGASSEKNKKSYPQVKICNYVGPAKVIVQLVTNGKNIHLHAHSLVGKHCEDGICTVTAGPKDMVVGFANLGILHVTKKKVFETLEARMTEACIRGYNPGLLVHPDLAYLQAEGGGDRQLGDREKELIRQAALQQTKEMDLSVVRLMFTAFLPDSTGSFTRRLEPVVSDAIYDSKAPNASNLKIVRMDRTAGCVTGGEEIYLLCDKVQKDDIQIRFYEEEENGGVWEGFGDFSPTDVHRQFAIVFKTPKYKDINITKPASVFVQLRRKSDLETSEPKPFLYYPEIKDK
# [7] = molecular target: T6, GST-Nv-NF-kB (Ser allele) (Nematostella vectensis, UniProt A7UNT2 2-411)
# T6 sequence: T2 sequence with Q21R, C66S, S207N, E215Q, V217A, E225K, A268E, D399E
Sequence,binding signal [1] [z-score],binding signal [2] [z-score],binding signal [3] [z-score],binding signal [4] [z-score],binding signal [5] [z-score],binding signal [6] [z-score],binding signal [7] [z-score]
CCGATTAACATCAAGGGGGGACTTGATGTTAATCGGGTCTTGATTCGCTTGACGCTGCTG,4.76,5.56,5.68,5.09,5.14,5.19,–
CCGATTAACATCAGAAATACCCATGATGTTAATCGGGTCTTGATTCGCTTGACGCTGCTG,4.24,5.32,1.74,3,4.73,5.12,–
CCGATTAACATCAGGGGGTATTATGATGTTAATCGGGTCTTGATTCGCTTGACGCTGCTG,7.58,5.39,4.88,4.91,5.8,5.39,–
CCGATTAACATCAGGAGACCCCCTGATGTTAATCGGGTCTTGATTCGCTTGACGCTGCTG,5.3,3.64,1.61,5.66,6.55,4.1,–
CCGATTAACATCAATATCCCCCCTGATGTTAATCGGGTCTTGATTCGCTTGACGCTGCTG,7.34,5.13,8.06,5.53,5.74,5.69,–
CCGATTAACATCAAGGGAATTCCTGATGTTAATCGGGTCTTGATTCGCTTGACGCTGCTG,7.9,8.71,3.76,7.95,8.11,5.3,–
CCGATTAACATCAAAGCACCCCCTGATGTTAATCGGGTCTTGATTCGCTTGACGCTGCTG,4.9,3.86,3.63,3.26,4.36,4.35,–
CCGATTAACATCAGGGGGTTCACTGATGTTAATCGGGTCTTGATTCGCTTGACGCTGCTG,5.94,4.09,2.91,10.4,5.84,5.34,–
CCGATTAACATCAGAAACCCCCATGATGTTAATCGGGTCTTGATTCGCTTGACGCTGCTG,7.61,6.32,2.76,8.35,5.97,6.52,–
CCGATTAACATCACGGGAACTCCTGATGTTAATCGGGTCTTGATTCGCTTGACGCTGCTG,3.24,2.3,1.84,6.49,4.59,1.48,–
CCGATTAACATCAAACTCCCCCGTGATGTTAATCGGGTCTTGATTCGCTTGACGCTGCTG,6.89,5.44,7.66,5.92,5.84,6.48,–
CCGATTAACATCAAAGAGTCCCCTGATGTTAATCGGGTCTTGATTCGCTTGACGCTGCTG,6.56,6.17,3.49,6.3,5.8,5.88,–
CCGATTAACATCAATAAAATCCCTGATGTTAATCGGGTCTTGATTCGCTTGACGCTGCTG,4.23,4.4,2.13,6.47,4.79,4.24,–
CCGATTAACATCAGGAAAGCCCCTGATGTTAATCGGGTCTTGATTCGCTTGACGCTGCTG,7.03,9.89,1.05,8.43,9.59,6.88,–
CCGATTAACATCAGGGATTTTTATGATGTTAATCGGGTCTTGATTCGCTTGACGCTGCTG,5.66,6.48,1.77,7.93,6.66,5.31,–
CCGATTAACATCAGAGTATCCCCTGATGTTAATCGGGTCTTGATTCGCTTGACGCTGCTG,5.9,4.9,4.05,3.14,3.98,4.2,–
CCGATTAACATCAGGGGGAGTCATGATGTTAATCGGGTCTTGATTCGCTTGACGCTGCTG,5.67,4.38,4.79,3.88,4.55,4.72,–
CCGATTAACATCAGAAATGCCCCTGATGTTAATCGGGTCTTGATTCGCTTGACGCTGCTG,4.03,5.61,1.98,4.09,5.32,5.55,–
CCGATTAACATCAGAAGACCCCCTGATGTTAATCGGGTCTTGATTCGCTTGACGCTGCTG,5.66,3.66,1.79,4.9,4.82,4.45,–

Sequence,binding signal [1] [z-score],binding signal [2] [z-score],binding signal [3] [z-score],binding signal [4] [z-score],binding signal [5] [z-score],binding signal [6] [z-score],binding signal [7] [z-score]
CCGATTAACATCAAAAATGCCCCTGATGTTAATCGGGTCTTGATTCGCTTGACGCTGCTG,4.41,6.79,2.95,5.68,6.07,5.92,–
CCGATTAACATCAAATTTACCCCTGATGTTAATCGGGTCTTGATTCGCTTGACGCTGCTG,3.29,3.57,8.25,3.85,4.53,4.09,–
CCGATTAACATCAGGGGGGATACTGATGTTAATCGGGTCTTGATTCGCTTGACGCTGCTG,6.78,4.85,6.57,5.55,4.94,5.66,–
CCGATTAACATCAGGGCCTTTTGTGATGTTAATCGGGTCTTGATTCGCTTGACGCTGCTG,1.85,1.14,–,5.05,2.46,2.05,–
CCGATTAACATCACGGGCTTCCCTGATGTTAATCGGGTCTTGATTCGCTTGACGCTGCTG,1.85,2,–,7.65,4.57,1.14,–
CCGATTAACATCAGAAAATCACCTGATGTTAATCGGGTCTTGATTCGCTTGACGCTGCTG,2.77,3.28,–,6.91,3.39,5.67,–
CCGATTAACATCAGGGAGTGCCCTGATGTTAATCGGGTCTTGATTCGCTTGACGCTGCTG,2.83,2.18,–,3.85,5.66,1.98,–
CCGATTAACATCAGGACTGCCCCTGATGTTAATCGGGTCTTGATTCGCTTGACGCTGCTG,3.49,4.13,–,3.18,7.05,4.09,–
CCGATTAACATCACCCGGGTAAATGATGTTAATCGGGTCTTGATTCGCTTGACGCTGCTG,1.42,–,2.41,–,1.02,1.11,1.15
CCGATTAACATCAGGGGGGGACATGATGTTAATCGGGTCTTGATTCGCTTGACGCTGCTG,5.67,5.09,7.08,3.75,4.34,4.11,–
CCGATTAACATCAGGAAAGGCCCTGATGTTAATCGGGTCTTGATTCGCTTGACGCTGCTG,2.38,2.62,–,5.48,5.31,2.61,–
CCGATTAACATCAGGTGTTTCCATGATGTTAATCGGGTCTTGATTCGCTTGACGCTGCTG,1.26,1.06,–,2.26,1.98,2.81,–
CCGATTAACATCACCCCAAACGCTGATGTTAATCGGGTCTTGATTCGCTTGACGCTGCTG,1.27,–,1.79,–,1.09,1.17,–
CCGATTAACATCAATTCCCCCCGTGATGTTAATCGGGTCTTGATTCGCTTGACGCTGCTG,7.28,–,8.8,5.54,5.76,5.76,6.61
CCGATTAACATCACTAAACCCCCTGATGTTAATCGGGTCTTGATTCGCTTGACGCTGCTG,6.72,4.83,3.32,7.51,4.92,6.25,–
CCGATTAACATCACGGGAAGCCCTGATGTTAATCGGGTCTTGATTCGCTTGACGCTGCTG,2.49,1.91,–,7.08,4.42,1.11,–
CCGATTAACATCAGGAGTGCCCCTGATGTTAATCGGGTCTTGATTCGCTTGACGCTGCTG,2.63,2.03,1.41,2.25,5,2.25,–
CCGATTAACATCAGGCATACCCCTGATGTTAATCGGGTCTTGATTCGCTTGACGCTGCTG,1.96,1.5,1.89,1.3,3.12,1.59,–
